# Reference: ChEMBL document CHEMBL5308504, “Tm Shift (DSF) assay results for EUbOPEN Chemogenomics Library” (2023)
# Several values for one entry are separate records, joined by “and”; a condition that tells them apart may be missing. Equal values may be shown once.
# Experiments:
# [1] = target: Bromodomain-containing protein 4 (Homo sapiens) (UniProt O60885); settings: Compound concentration 20.0 uM, Protein concentration 2.0 uM, Result type QC Liability
# [2] = target: T1, Transcription intermediary factor 1-alpha (Homo sapiens) (UniProt O15164); settings: Compound concentration 20.0 uM, Protein concentration 2.0 uM, Result type QC Liability
# T1 sequence (whole entry): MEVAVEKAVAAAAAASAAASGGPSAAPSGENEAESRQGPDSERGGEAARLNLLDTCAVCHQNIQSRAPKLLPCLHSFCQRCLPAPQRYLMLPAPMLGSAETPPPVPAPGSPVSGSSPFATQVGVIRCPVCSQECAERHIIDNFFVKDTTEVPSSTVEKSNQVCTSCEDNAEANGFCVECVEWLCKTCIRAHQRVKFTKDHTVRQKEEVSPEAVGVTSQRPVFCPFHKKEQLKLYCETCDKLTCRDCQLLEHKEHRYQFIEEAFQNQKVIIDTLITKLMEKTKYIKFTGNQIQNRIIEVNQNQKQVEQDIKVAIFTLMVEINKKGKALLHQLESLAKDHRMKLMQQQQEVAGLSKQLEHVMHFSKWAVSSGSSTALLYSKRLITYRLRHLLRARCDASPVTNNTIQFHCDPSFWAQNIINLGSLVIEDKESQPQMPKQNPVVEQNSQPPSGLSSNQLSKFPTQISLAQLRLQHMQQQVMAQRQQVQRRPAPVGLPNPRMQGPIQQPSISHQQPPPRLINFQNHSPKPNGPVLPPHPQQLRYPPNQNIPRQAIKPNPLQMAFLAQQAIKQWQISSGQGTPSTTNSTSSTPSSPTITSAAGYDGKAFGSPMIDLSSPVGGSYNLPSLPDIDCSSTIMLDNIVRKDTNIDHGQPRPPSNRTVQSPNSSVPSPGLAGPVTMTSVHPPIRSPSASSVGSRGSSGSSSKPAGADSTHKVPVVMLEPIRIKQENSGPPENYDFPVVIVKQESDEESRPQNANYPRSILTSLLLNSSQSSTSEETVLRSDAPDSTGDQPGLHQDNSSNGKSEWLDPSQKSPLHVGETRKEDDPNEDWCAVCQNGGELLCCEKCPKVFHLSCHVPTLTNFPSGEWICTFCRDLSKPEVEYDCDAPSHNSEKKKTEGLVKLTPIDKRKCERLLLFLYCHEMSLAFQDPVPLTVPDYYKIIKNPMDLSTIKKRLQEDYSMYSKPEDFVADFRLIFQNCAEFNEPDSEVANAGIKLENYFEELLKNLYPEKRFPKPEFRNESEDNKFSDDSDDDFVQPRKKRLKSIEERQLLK
Compound,ΔTm [1],ΔTm [2]
O=C(Nc1cccc(C(F)(F)F)c1)c1cccc(-n2cc(-c3ccco3)nn2)c1,-12.8 °C,-0.66 °C
Cc1cc(-c2cnc(N)c3c(-c4ccc5scnc5c4)csc23)n(C)n1,-1.04 °C,-1.95 °C
COc1ccc(C(F)(F)F)cc1NC(=O)Nc1ccc(Oc2cc(C)nc(N)n2)c2ccccc12,-0.19 °C,-0.94 °C
CC(=O)N(CCN(C)C)c1ccc(N/C(=C2\C(=O)Nc3cc(Cl)ccc32)c2ccccc2)cn1,-1.57 °C,-4.13 °C
COc1ccc(N(C(=O)Nc2c(C)cccc2C)c2cc(Nc3ccc(N4CCN(C)CC4)cc3)ncn2)c(OC)c1,2.62 °C,0.7 °C
COc1cc2nc([C@@H]3CCCS(=O)(=O)C3)n(C)c2cc1NC(=O)c1cccc(C(C)(F)F)n1,0.39 °C,0.7 °C
CNC(=O)c1ccc(C)c(-n2c(C)cc(OCc3ccc(F)cc3F)c(Br)c2=O)c1,-1.55 °C,-2.58 °C
CN(C)[C@H]1C[C@H](n2cnc(-c3ccc(F)cn3)c2-c2ccnc3[nH]ccc23)C1,-2.13 °C,-2.35 °C
Cc1ccc2c(NS(=O)(=O)c3ccccc3Cl)cccc2c1Oc1ncccc1-c1ccnc(N[C@H]2CCCNC2)n1,0.99 °C,1.37 °C
CC/C(=C(\c1ccccc1)c1ccc(OCCN(C)C)cc1)c1ccccc1,-4.1 °C,-5.01 °C
CN1CCC(C#N)(NC(=O)[C@@H](NC(=O)N2CCOCC2)C(C)(C)C)CC1,0.17 °C,0.14 °C
CCS(=O)(=O)Nc1cccc(Oc2cc(F)cc(Nc3ccc(I)cc3F)c2NS(=O)(=O)C2CC2)c1,-2.86 °C,3.45 °C
CCCCC/C=C/C=C1/C(=O)C=C[C@@H]1C/C=C\CCCC(=O)O,-4.89 °C,-1.14 °C
CN[C@@H](C)C(=O)N[C@H](C(=O)N1CCC[C@H]1C(=O)N[C@H]1c2ccccc2C[C@H]1OCC#CC#CCO[C@@H]1Cc2ccccc2[C@@H]1NC(=O)[C@@H]1CCCN1C(=O)[C@@H](NC(=O)[C@H](C)NC)C1CCCCC1)C1CCCCC1,-4.51 °C,-2.69 °C
CN[C@@H](C)C(=O)N[C@H](C(=O)N1CCC[C@H]1C(=O)Nc1sc(-c2ncco2)nc1-c1ccccc1)C1CCCCC1,-2.68 °C,-2.9 °C
Cn1c(C2(NC(=O)c3ccc4c(C5CCCC5)c(-c5ncc(Br)cn5)n(C)c4c3)CCC2)nc2ccc(/C=C/C(=O)O)cc21,0 °C and -4.93 °C,0.68 °C and -0.65 °C
CC(C)NC(=O)[C@H]1CCC[C@H]1Nc1nc(Nc2ccc(C(=O)N(C)C3CCN(C)CC3)cc2)ncc1Cl,-1.48 °C and -0.92 °C,0.3 °C and -2.89 °C

Compound,ΔTm [1],ΔTm [2]
CN(C)CCCNc1ccnc(Nc2cccc(Cl)c2)n1,-2.63 °C,-4.21 °C
CN(CC(=O)Nc1ccc(F)c(F)c1F)C(=O)c1ccc2c(c1)OCCO2,-2.94 °C,-2.59 °C
Cn1cc(-c2cnc3ccc4ccc(CS(=O)(=O)NCc5ccccn5)cc4c(=O)c3c2)cn1,-1.72 °C,-0.28 °C
CCCN1CCC(C#N)(NC(=O)[C@H](CC(C)(C)C)NC(=O)N2CCOCC2)CC1,-0.48 °C,0.46 °C
CNc1ncc2cc(-c3ccc(-c4cccc(C)n4)cc3Cl)c(=O)n(C[C@H]3OC[C@H](N)CO3)c2n1,-1.96 °C,-2.28 °C
CSc1ccc(C(=O)/C=C/c2cc(C)c(OC(C)(C)C(=O)O)c(C)c2)cc1,-3.49 °C,-3.46 °C
O=C1Nc2nc(-c3c(O)cccc3OCC3CC3)cc([C@@H]3CCCNC3)c2CO1,-0.38 °C,0.45 °C
Cc1cc(CN)cc(C)c1-c1ncn(C)c1-c1ccnc2cc(F)ccc12,-0.64 °C,0.17 °C
COc1cc2ncnc(Nc3cccc(O)c3)c2cc1OC,0.18 °C,-0.88 °C
CN1Cc2nccc(-c3cn(C)nc3-c3ccc(F)cc3)c2C1=O,-1.27 °C,-1.67 °C
CC[C@H](CC(=O)O)n1c(=O)c2ncccc2n(Cc2cn(C)c3cc(C)cc(C)c23)c1=O,-1.38 °C and -3.06 °C,0.26 °C and -1.81 °C
Fc1cccc(-n2cnc3c(NCc4nc5c(F)c(F)ccc5[nH]4)nc(N4CCOCC4)nc32)c1,0.39 °C,-0.44 °C
CN(C)C(=O)Cn1cc(-c2ccc(-c3cncc4ccccc34)cc2)cn1,-2.19 °C,0.13 °C
Cc1cnc(Nc2ccc(C(=O)N3CCN(C)CC3)cc2)nc1N[C@@H]1CCC[C@@H]1C(N)=O,-1.32 °C,-3.2 °C
CC1CCN(C(=O)[C@@H](CCn2cccc2C#N)NS(=O)(=O)c2cccc3[nH]ccc23)CC1,-1.03 °C,0.52 °C
O=C(CNCc1cc2ccccc2[nH]1)N[C@H]1CC[C@@H](c2nc3ccccc3[nH]2)CC1,-0.08 °C,-0.53 °C
Fc1ccc(-c2c3cccc(C(F)(F)F)c3nn2Cc2ccc(F)cc2Cl)cc1,-3.53 °C,-1.16 °C
